Inconclusive results are not listed. Calls of active or inactive are those of the source. Unless noted, calls follow the shape of the dose curve; as a rule, active = well fitted curve in the direction sought with a large enough effect in the repeat runs; inconclusive = weak or mixed curves; inactive = no such curve, though single readings can be large; an effect the other way counts as inactive or inconclusive.
Key:
[1] = qHTS assay to identify small molecule antagonists of the estrogen related receptor (ERR) signaling pathway from Tox21 library - cell viability counter screen (AID 1224834); also: nearly all actives have a fitted effect of over 30% in size
Procedure, shortened: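 CellTiter-Fluor fluorescence measured; ERR cells; 17.5 h compound incubation at 37 C; 30 min reagent step.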

[2] = target: Luciferin 4-monooxygenase (Photinus pyralis) (UniProt P08659); assay: qHTS assay to identify small molecule inhibitors of firefly luciferase (AID 1224835); also: series mostly up to about 120 µM; nearly all actives have a fitted effect of over 25% in size
Procedure, shortened: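 Inhibition of purified Photinus luciferase is measured by luminescence. Substrate levels (D-luciferin, ATP) sit at their KM values. Each compound is tested in a concentration series.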

[3] = qHTS assay to identify small molecule agonists of the constitutive androstane receptor (CAR) signaling pathway - cell viability counter screen (AID 1224836); also: series mostly up to about 92 µM; nearly all actives have a fitted effect of over 45% in size
Procedure, shortened: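 HepG2 cells stably carrying hCAR and a CYP2B6-2.2kb reporter; 15-concentration compounds plus PK11195 (final 0.75 uM), 23 hr at 37 C/5% CO2. Viability read by CellTiter-Fluor fluorescence.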

[4] = qHTS assay to identify small molecule antagonists of the constitutive androstane receptor (CAR) signaling pathway - cell viability counter screen (AID 1224837); also: series mostly up to about 92 µM; nearly all actives have a fitted effect of over 45% in size
Procedure, shortened: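 Using CellTiter-Fluor, viability is scored in HepG2 cells stably carrying hCAR and a 2.2kb CYP2B6 reporter after 23 hr compound exposure across 15 concentrations, with CITCO present at 50 nM.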

[5] = qHTS assay to identify small molecule antagonists of the estrogen related receptor signaling pathway with the pleiotropic PPARgamma coactivator (PGC) from Tox21 10K library - cell viability counter screen (AID 1224840; active = well fitted cell-killing curve with a large enough effect in the repeat runs, not every such curve was filed as active; also: nearly all actives have a fitted effect of over 40% in size)
Procedure, shortened: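 Here the PGC/ERR cells serve as a cytotoxicity control: they are exposed to compounds for 17.5 hours at 37 C, and live-cell signal is quantified using CellTiter-Fluor fluorescence.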

[6] = target: Thyrotropin receptor (Homo sapiens) (UniProt P16473); assay: qHTS assay to identify small molecule agonists of the thyroid stimulating hormone receptor (TSHR) signaling pathway (AID 1224843; calls by dose curve; also: nearly all actives have a fitted effect of over 45% in size)
Procedure, shortened: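 HEK293 cells stably bearing the thyrotropin receptor were plated at 800 cells/well and challenged with compound (30 min, RT). Accumulated cAMP was quantified via cAMP-d2 competing for cryptate-tagged antibody.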

[7] = qHTS assay to identify small molecule agonists of the hypoxia (HIF-1) signaling pathway - cell viability counter screen (AID 1224844; calls by dose curve; also: nearly all actives have a fitted effect of over 50% in size)
Procedure, shortened: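 Multiplexed with the HRE beta-lactamase assay, this viability read used CellTiter-Glo luminescence (30 min, RT) on HRE-bla ME-180 cells treated 17 hrs with compounds in 0.5% dialyzed FBS medium.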

[8] = qHTS assay to identify small molecule agonists of H2AX (AID 1224845; active = well fitted activation curve with a large enough effect in the signal ratio in the repeat runs, not every such curve was filed as active; the % refers to the signal ratio)
Procedure, shortened: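 Phospho-H2AX Ser139 measured by HTRF (ex 320 nm; em 665 and 620 nm) after 24 hr antibody incubation. Compounds, 15 concentrations, 0.76% DMSO, were applied to CHO-K1 cells for 3hr at 37C before lysis.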

[9] = qHTS assay to identify small molecule agonists of the hypoxia (HIF-1) signaling pathway (AID 1224846; active = well fitted activation curve with a large enough effect in the signal ratio in the repeat runs, not every such curve was filed as active; the % refers to the signal ratio)
Procedure, shortened: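 Hypoxia-pathway activation was scored as increased beta-lactamase from an HRE-controlled reporter in ME-180 cells; plated at 2,000 cells per well with 0.5% dialyzed FBS, they were exposed 17 hrs to compounds and then given CCF4-AM.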

[10] = qHTS assay to identify small molecule agonists of H2AX - cell viability counter screen (AID 1224847; calls by dose curve;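 also: wild-type CHO-K1 cells; top concentration of the series differs between compounds; nearly all actives have a fitted effect of over 30% in size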)
Procedure, shortened: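 CHO-K1 cells plated overnight at 37C, then exposed 3 h at 37C to compounds at 15 concentrations (0.76% DMSO final). Viability by CellTiter-Glo luminescence after 30 min at room temperature.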

[11] = qHTS RealTime-Glo MT Cell Viability Assay in HepG2 cells - 24 hour (AID 1224867); also: nearly all actives have a fitted effect of over 50% in size
Procedure, shortened: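 HepG2 cells (600/well) were dispensed with RealTime-Glo reagents, incubated 5 h at 37 °C, then treated with compounds in DMSO for up to 40 h. Nonlytic NanoLuc luminescence reflecting viable cells was read at each stated time point.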

[12] = qHTS RealTime-Glo MT Cell Viability Assay in HEK293 cells - 32 hour (AID 1224868); also: top concentration of the series differs between compounds; nearly all actives have a fitted effect of over 50% in size
Procedure, shortened: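 HEK293 cells seeded with NanoLuc/prosubstrate reagent, rested 5 h at 37 C, then dosed and kept at 37 C up to 40 h. Nonlytic real-time luminescence from viable cells read at 0, 8, 16, 24, 32 and 40 h.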

[13] = A CellTox Green Cytotoxicity Assay to monitor cytotoxicity in HEK293 cells - 0 hour (AID 1224869); also: nearly all actives have a fitted effect of over 50% in size
Procedure, shortened: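 Seeding of HEK293 cells together with cytotoxicity dye preceded a 5 h incubation at 37 C/5% CO2. Test compounds in DMSO were then added and fluorescence monitored across 40 h.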

[14] = qHTS RealTime-Glo MT Cell Viability Assay in HepG2 cells - 40 hour (AID 1224870); also: nearly all actives have a fitted effect of over 50% in size
Procedure, shortened: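 Real-time viability: cells seeded at 600 per well together with NanoLuc and cell-permeant prosubstrate, compounds added after 5 h incubation. Luminescence tracked at 0, 8, 16, 24, 32 and 40 h of exposure.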

Measured: Potency

Luciferin 4-monooxygenase (Photinus pyralis), sequence (P08659 whole entry, looked up): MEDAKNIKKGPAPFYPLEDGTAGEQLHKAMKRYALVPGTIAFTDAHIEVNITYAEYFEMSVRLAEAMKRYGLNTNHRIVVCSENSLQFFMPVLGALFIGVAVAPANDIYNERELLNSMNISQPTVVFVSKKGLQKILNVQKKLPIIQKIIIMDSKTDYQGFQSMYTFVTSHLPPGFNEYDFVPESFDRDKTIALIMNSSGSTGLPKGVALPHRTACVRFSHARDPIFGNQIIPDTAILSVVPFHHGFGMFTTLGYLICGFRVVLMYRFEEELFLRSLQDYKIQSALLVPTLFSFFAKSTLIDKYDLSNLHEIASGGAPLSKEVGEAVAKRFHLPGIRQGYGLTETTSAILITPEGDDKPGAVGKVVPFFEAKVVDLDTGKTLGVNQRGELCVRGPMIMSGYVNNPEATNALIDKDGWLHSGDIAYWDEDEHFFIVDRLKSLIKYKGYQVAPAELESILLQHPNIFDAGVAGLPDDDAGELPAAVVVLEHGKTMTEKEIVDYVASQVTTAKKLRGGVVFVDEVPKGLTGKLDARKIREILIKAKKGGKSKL
Thyrotropin receptor (Homo sapiens), sequence (P16473 whole entry, looked up): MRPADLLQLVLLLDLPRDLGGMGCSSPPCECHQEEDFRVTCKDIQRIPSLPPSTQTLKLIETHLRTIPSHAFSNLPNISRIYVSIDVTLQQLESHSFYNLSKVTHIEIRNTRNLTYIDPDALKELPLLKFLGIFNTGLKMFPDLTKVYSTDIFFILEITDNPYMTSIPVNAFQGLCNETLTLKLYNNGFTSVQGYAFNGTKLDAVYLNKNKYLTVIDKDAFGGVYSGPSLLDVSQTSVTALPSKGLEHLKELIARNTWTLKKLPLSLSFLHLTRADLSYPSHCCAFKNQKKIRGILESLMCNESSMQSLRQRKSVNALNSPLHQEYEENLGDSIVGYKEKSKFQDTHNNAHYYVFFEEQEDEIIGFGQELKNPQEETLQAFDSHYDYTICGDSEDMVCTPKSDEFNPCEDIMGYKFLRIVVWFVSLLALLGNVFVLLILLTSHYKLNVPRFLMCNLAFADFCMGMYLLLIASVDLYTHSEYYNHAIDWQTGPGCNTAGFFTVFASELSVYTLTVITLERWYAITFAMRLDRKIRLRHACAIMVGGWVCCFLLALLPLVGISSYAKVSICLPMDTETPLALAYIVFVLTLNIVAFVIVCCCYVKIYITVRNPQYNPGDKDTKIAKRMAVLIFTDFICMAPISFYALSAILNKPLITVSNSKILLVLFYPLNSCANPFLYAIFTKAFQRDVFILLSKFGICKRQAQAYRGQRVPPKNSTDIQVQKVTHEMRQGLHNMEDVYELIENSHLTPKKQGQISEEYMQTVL

C=C(C)CC(C)(C)C
inactive: all assays above

Cc1ncc(CO)c(CO)c1O
not listed: [9]
inactive: all other assays above

CN1CCCC1=O
not listed: [6]
inactive: all other assays above

CC(=O)OC[C@H]1O[C@@](COC(C)=O)(O[C@H]2O[C@H](COC(C)=O)[C@@H](OC(C)=O)[C@H](OC(C)=O)[C@H]2OC(C)=O)[C@@H](OC(C)=O)[C@@H]1OC(C)=O
not listed: [5]
inactive: all other assays above

CCn1cc(C(=O)O)c(=O)c2cc3c(cc21)OCO3
not listed: [9]
inactive: all other assays above

Cc1cccc(C)c1[N+](=O)[O-]
not listed: [5]
inactive: all other assays above

COC(=O)CCCCC(=O)OC
not listed: [6]
inactive: all other assays above
